Reference: PubChem BioAssay (NCATS)
Records with an inconclusive call do not appear. Calls of active or inactive are those of the source. Unless noted, calls follow the shape of the full dose curve.

Tests used:
[1] = target: Cytochrome P450 1A2 (Homo sapiens) (UniProt P05177); assay: p450-cyp1a2 (AID 410); also: potency is read from the fitted curve at half-maximal effect;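 as to activity change, negative = inhibition: -100% = full effect of reference inhibitor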
How it was run: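 O-Demethylation of luciferin 6' methyl ether by human CYP1A2 is monitored as luciferase luminescence. Substrate sits at Km (100uM); enzyme is 20nM. Values are scaled to 57 uM furafylline as maximal inhibition.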

[2] = NFAT Signaling Pathway (AID 444; active = well fitted curve in either direction with a large enough effect, not every such curve was filed as active;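 also: carbachol stimulus at about its EC50 of 1 µM final; % is scaled to controls: 0 for no effect and ±100 for the full control effect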); details: Jurkat NFAT-bla M1, carbachol, beta-lactamase ratio, 5 h; at 17.2 µM (top of the series) unless noted
How it was run: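 Jurkat cells carrying an NFAT-driven β-lactamase reporter and co-transfected muscarinic M1 receptor were treated with compound plus carbachol (1 uM final, an EC50 level) for 5 h at 37 °C. CCF4 loading followed for 1 h at RT; 460/530 nm ratio gave %activity.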

[3] = Stat Signaling Pathway (AID 446; active = well fitted curve in either direction with a large enough effect, not every such curve was filed as active;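 also: ME-180 cervical cancer cells given 40 pM IL-6 alongside compound; SIE-controlled beta-lactamase reporter measured as 460/530 nm FRET emission ratio; % is scaled to controls: 0 for no effect and ±100 for the full control effect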)
How it was run: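 Normalization used AC90 stimulation (300 pM IL-6) and AC90 inhibition (125 nM pan-JAK inhibitor at 40 pM IL-6). The underlying signal is SIE-driven beta-lactamase in ME-180 cells after 5 h IL-6 exposure with compound.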

[4] = Cell Viability - BJ (AID 421); details: BJ fibroblast viability, qHTS;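 also: potency is read from the fitted curve at half-maximal effect; cells exposed to compound for 40 hours at 37 °C before readout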
How it was run: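 Normal human BJ foreskin fibroblasts, 1500/well in complete medium, treated 40 hr at 37 °C. Cellular ATP by CellTiter-Glo luminescence; normalized to DMSO and 100 uM tamoxifen, AC50 from Hill fit.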

[5] = Cell Viability - Jurkat (AID 426;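 active = dose-dependent loss of cell ATP signal giving a full or clear fitted curve, ranked by lower potency value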; also: potency is read from the fitted curve at half-maximal effect); details: qHTS
How it was run: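 Cells of the human T-cell leukemia line Jurkat (E6-1) are seeded at 5000 per well, treated with compound across a concentration range for 40 hours at 37 °C, then lysed with CellTiter-Glo; luminescence reports ATP.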

[6] = Cell Viability - Hek293 (AID 427;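 active = compounds whose dose-response curve shows a full or clear partial loss of cell viability, called from curve shape rather than a numeric limit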;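 also: potency is read from the fitted curve at half-maximal effect; cells exposed to compound for 40 hours at 37 °C before reading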); details: qHTS
How it was run: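 HEK293 cells in complete medium were exposed to compound for 40 hr at 37 °C, then cellular ATP was read by CellTiter-Glo luminescence. Data were normalized to DMSO (basal) and 100 uM tamoxifen (100% inhibition), and AC50 came from Hill fits.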

[7] = Cell Viability - HepG2 (AID 433); details: qHTS;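 also: potency is read from the fitted curve at half-maximal effect; potency for ATP loss meaning cytotoxicity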
How it was run: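 Read-out is luciferase-based quantitation of cellular ATP as a measure of viable HepG2 cells after 40 h treatment at 37 °C. Signal decrease is scaled between DMSO-only and 100 uM tamoxifen controls, with AC50 fitted by the Hill equation.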

[8] = Cell Viability - MRC5 (AID 434); details: MRC5 lung fibroblast viability, qHTS;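 also: potency is read from the fitted curve at half-maximal effect; potency reflects cytotoxicity seen as loss of intracellular ATP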
How it was run: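 Decrease in intracellular ATP, quantified by luciferase light output, reflects compound toxicity toward MRC5 cells exposed for 40 hr in complete culture medium. Concentration-response curves, scaled between DMSO and 100 uM tamoxifen, gave AC50 values.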

[9] = Cell Viability - SK-N-SH (AID 435); details: SK-N-SH neuroblastoma cell viability qHTS;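 also: potency is read from the fitted curve at half-maximal effect; compound exposure lasted 40 h at 37 °C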
How it was run: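 Luminescent ATP signal served as the viability read-out after 40 hours of compound treatment of human neuroblastoma SK-N-SH cells. Concentration-response data, scaled between DMSO and 100 uM tamoxifen, gave AC50 values by standard Hill modeling.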

Chain of Cytochrome P450 1A2 (Homo sapiens) (P05177 whole entry, looked up): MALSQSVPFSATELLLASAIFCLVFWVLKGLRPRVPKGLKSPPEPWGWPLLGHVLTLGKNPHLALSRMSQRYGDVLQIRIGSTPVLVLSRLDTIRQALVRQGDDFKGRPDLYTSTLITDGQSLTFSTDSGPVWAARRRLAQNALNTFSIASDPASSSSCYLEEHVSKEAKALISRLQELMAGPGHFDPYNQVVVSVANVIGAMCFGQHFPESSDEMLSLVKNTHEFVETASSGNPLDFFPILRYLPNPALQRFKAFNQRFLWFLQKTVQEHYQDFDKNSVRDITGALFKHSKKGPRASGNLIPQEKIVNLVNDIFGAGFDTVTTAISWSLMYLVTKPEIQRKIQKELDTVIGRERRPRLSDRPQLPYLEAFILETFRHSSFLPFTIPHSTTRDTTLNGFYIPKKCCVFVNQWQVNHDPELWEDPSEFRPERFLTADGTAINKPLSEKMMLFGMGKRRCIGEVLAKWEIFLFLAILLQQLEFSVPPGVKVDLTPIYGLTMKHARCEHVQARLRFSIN

Cc1cc(C)c(NC(=O)C[C@H](CC(=O)O)c2cccc3ccccc23)c(C(=O)N2CCC3(CCCC3)CC2)c1
inactive: Potency [1] | activity change, negative = inhibition [2] -7.66% [at 38 µM] | outcome [3]

CCSc1ccc2c(c1)N(CCCN1CCN(C)CC1)c1ccccc1S2
active: Potency [1] 0.316 µM
inactive: outcome [3]

CNC(=O)c1c(I)c(C(=O)NCC(=O)Nc2c(I)c(C(=O)O)c(I)c(C(=O)NCCO)c2I)c(I)c(N(C)C(C)=O)c1I
inactive: Potency [1] | activity change, negative = inhibition [2] -16% | outcome [3]

CCCCC
inactive: Potency [4] > 92 µM | Potency [5] > 92 µM | Potency [6] > 92 µM | Potency [7] > 92 µM | Potency [8] > 92 µM | Potency [9] > 92 µM

COc1cc(S(C)=O)ccc1-c1nc2ncccc2[nH]1 (stereo unspecified)
inactive: activity change, negative = inhibition [2] 21.1% | outcome [3]
active: Potency [1] 0.251 µM

CCCOc1cc(N)ccc1C(=O)OCCN(CC)CC
active: Potency [1] 12.6 µM
inactive: outcome [3]

CO/N=C(/C(=O)N[C@@H]1C(=O)N2C(C(=O)O)=C(COC(N)=O)CS[C@H]12)c1ccco1
inactive: Potency [4] > 92 µM | Potency [5] > 92 µM | Potency [6] > 92 µM | Potency [7] > 92 µM | Potency [8] > 92 µM | Potency [9] > 92 µM

OB(O)O
inactive: Potency [4] > 92 µM | Potency [5] > 92 µM | Potency [6] > 92 µM | Potency [7] > 92 µM | Potency [8] > 92 µM | Potency [9] > 92 µM

CN1C(=O)OC(C)(C)C1=O
inactive: Potency [1] | activity change, negative = inhibition [2] -1.31%

ClC(Cl)Cl
inactive: Potency [4] > 92 µM | Potency [5] > 92 µM | Potency [6] > 92 µM | Potency [7] > 92 µM | Potency [8] > 92 µM | Potency [9] > 92 µM

Cc1cc(-c2ccc(N=Nc3ccc4c(S(=O)(=O)O)cc(S(=O)(=O)O)c(N)c4c3O)c(C)c2)ccc1N=Nc1ccc2c(S(=O)(=O)O)cc(S(=O)(=O)O)c(N)c2c1O
active: Potency [1] 12.6 µM

OCc1ccccc1
inactive: Potency [4] > 92 µM | Potency [5] > 92 µM | Potency [6] > 92 µM | Potency [7] > 92 µM | Potency [8] > 92 µM | Potency [9] > 92 µM

Nc1ncnc2c1ncn2[C@H]1CC[C@@H](CO)O1
inactive: Potency [4] > 92 µM | Potency [5] > 92 µM | Potency [6] > 92 µM | Potency [7] > 92 µM | Potency [8] > 92 µM | Potency [9] > 92 µM

COC(=O)c1ccccc1O
inactive: Potency [4] > 92 µM | Potency [5] > 92 µM | Potency [6] > 92 µM | Potency [7] > 92 µM | Potency [8] > 92 µM | Potency [9] > 92 µM

CC(=O)[C@H]1CC[C@H]2[C@@H]3C=CC4=CC(=O)CC[C@@]4(C)[C@H]3CC[C@]12C
inactive: Potency [1] | outcome [3]

O=C(O)Cc1nn(Cc2ccc(Br)cc2F)c(=O)c2ccccc12
active: Potency [1] 31.6 µM

O=C(O)Cc1cc(I)c(Oc2ccc(O)c(I)c2)c(I)c1
active: Potency [1] 12.6 µM
inactive: activity change, negative = inhibition [2] -22.7% | outcome [3]

CO
inactive: Potency [4] > 92 µM | Potency [5] > 92 µM | Potency [6] > 92 µM | Potency [7] > 92 µM | Potency [8] > 92 µM | Potency [9] > 92 µM

O=C(O)CCC(=O)c1ccc(-c2ccccc2)cc1
active: Potency [1] 12.6 µM
inactive: activity change, negative = inhibition [2] -7.68% | outcome [3]

C[C@H](CCC(=O)O)[C@H]1CC[C@H]2[C@@H]3CC[C@@H]4C[C@H](O)CC[C@]4(C)[C@H]3C[C@H](O)[C@]12C
inactive: Potency [4] > 92 µM | Potency [5] > 92 µM | Potency [6] > 92 µM | Potency [7] > 92 µM | Potency [8] > 92 µM | Potency [9] > 92 µM

CC1=CCC2CC1C2(C)C (stereo unspecified)
inactive: Potency [4] > 92 µM | Potency [5] > 92 µM | Potency [6] > 92 µM | Potency [7] > 92 µM | Potency [8] > 92 µM | Potency [9] > 92 µM

CC(=O)Oc1cc(C(F)(F)F)ccc1C(=O)O
inactive: Potency [1] | activity change, negative = inhibition [2] 27.2% | outcome [3]

CC(C)O
inactive: Potency [4] > 92 µM | Potency [5] > 92 µM | Potency [6] > 92 µM | Potency [7] > 92 µM | Potency [8] > 92 µM | Potency [9] > 92 µM

[O-][N+](=Nc1ccccc1)c1ccccc1
inactive: Potency [4] > 92 µM | Potency [5] > 92 µM | Potency [6] > 92 µM | Potency [7] > 92 µM | Potency [8] > 92 µM | Potency [9] > 92 µM

OCC(O)CO
inactive: Potency [4] > 92 µM | Potency [5] > 92 µM | Potency [6] > 92 µM | Potency [7] > 92 µM | Potency [8] > 92 µM | Potency [9] > 92 µM
